# Experimental data published in PubChem BioAssay AID463173 (ICCB-Longwood Screening Facility, Harvard Medical School, 2010).
# Screen size: about 52,000 compounds; about 4,300 (8.3%) were called active. Rule as the data show it: active = survival mostly below about 52% (no sharp cut-off); inactive = mostly above about 56%. For the sample, actives were picked, then their nearest neighbours and some compounds at random.
# Tested on: DeltatarO mutant
# Assay: growth inhibition of S. aureus wild type versus tarO mutant, primary screen, teichoic acid synthesis inhibitors, RN4220, OD600 (AID 463173)
# Details: OD600, 18 h, hits give low values, screened at 18.75 µg/mL (by protocol)
row,Structure (SMILES),survival
1,Cc1cccc(Cc2c(C)nc3c(-c4ccccc4)c(C)[nH]n3c2=O)c1,16% (active)
2,Cc1ccc(CNC(=O)CN2C(=O)COc3ccc(S(=O)(=O)Nc4ccccc4)cc32)cc1,-4% (active)
3,CC1CCc2c(sc3nc(-c4cc5ccccc5oc4=O)nc(Cl)c23)C1 (configuration not stated),61% (inactive)
4,NS(=O)(=O)c1ccc(CCNc2ncnc3c2cnn3-c2cccc(Cl)c2)cc1,93% (inactive)
5,COc1ccc(-n2c(=O)c3c4c(sc3n(Cc3ccccc3)c2=O)CN(C(C)=O)CC4)cc1OC,67% (inactive)
6,O=S(=O)(NCC(c1ccco1)S(=O)(=O)c1cccs1)c1ccc(F)c(C(F)(F)F)c1 (configuration not stated),37% (active)
7,COCc1cc(C)nc2sc3c(=O)n(-c4cc(C)ccc4C)nnc3c12,87% (inactive)
8,Cc1nnc(N2CCCC(C(=O)NCCc3ccccc3)C2)c2nn(-c3ccccc3)c(C)c12 (configuration not stated),94% (inactive)
9,Cc1cc(C)c(C#N)c(SCC(=O)Nc2sc3c(c2C#N)CCC(C(C)(C)C)C3)n1 (configuration not stated),75% (inactive)
10,COc1cccc(NC(=O)CCc2nc3c(C)nn(-c4ccc(C)cc4)c3n(C)c2=O)c1,81% (inactive)
11,CCn1c(=O)c2sccc2n2c(CCC(=O)Nc3ccc(OC)c(Cl)c3)nnc12,89% (inactive)
12,COc1cc2c(cc1NC(=O)COc1cc(C)cc(C)c1)oc1ccccc12,59% (inactive)
13,COc1cc([N+](=O)[O-])ccc1NC(=O)N1CCN(c2cc(-c3noc(C)n3)ccc2C)CC1,94% (inactive)
14,O=C(CCc1cn(Cc2ccccc2Cl)c2ccccc12)NC1CCCCC1,71% (inactive)
15,CCOc1ccc(C2N3CC4(C(C)C)CN2CC(C(C)C)(C3)C4=O)cc1OC (configuration not stated),91% (inactive)
16,CCOc1cc(C2c3c(-c4cc(C)ccc4O)n[nH]c3C(=O)N2CCCOC(C)C)ccc1O (configuration not stated),90% (inactive)
17,O=C1CC(c2nnc(Cc3c(F)cccc3Cl)o2)CN1c1ccccc1 (configuration not stated),129% (inactive)
18,Cc1ccc2oc(=O)n(CCNC(=O)Nc3ccc(C)c(F)c3)c2c1,108% (inactive)
19,Cc1ccc(C)c(NC(=O)CCc2nc3cccnc3n2Cc2cccs2)c1,73% (inactive)
20,COc1cccc(OC)c1C(=O)NCCc1sc(-c2cccc(F)c2)nc1C,69% (inactive)
21,CCC(C)NC(=O)C1CCN(S(=O)(=O)c2ccc3c(c2)CCCN3C(C)=O)CC1 (configuration not stated),67% (inactive)
22,CCCCn1c(COc2cccc(OC)c2)nc2ccccc21,57% (inactive)

row,Structure (SMILES),survival
1,Cc1ccc(NC(=O)c2nc(S(C)(=O)=O)ncc2N(Cc2cccc(F)c2)Cc2ccco2)cc1C,45% (inactive)
2,COc1ccc(CCN2C(=O)NC(NC(=O)c3ccccc3OC)(C(F)(F)F)C2=O)cc1OC (configuration not stated),77% (inactive)
3,Cc1ccc(C2C=C(c3ccc(Cl)cc3)Nc3nc(NS(=O)(=O)c4ccccc4)nn32)cc1 (configuration not stated),62% (inactive)
4,CC(C)c1ccc(OCC(=O)Nc2cc(-c3nc4ncccc4o3)ccc2Cl)cc1,150% (inactive)
5,COc1ccc(CCNC(=O)c2ccc(Cn3c(=O)c4cccn4c4cccnc43)cc2)cc1OC,48% (active)
6,Cc1ccc(Nc2cc(-c3ccccc3)nc(C)n2)cc1,24% (active)
7,COc1ccc(Nc2nc(-c3ccccc3F)nc3ccccc23)cc1OC,99% (inactive)
8,CCOc1ccccc1CNCc1cccn1-c1nnc(N2CCN(c3ccccc3)CC2)s1,47% (active)
9,CCOc1ccc(CC(=O)Nc2c(C(=O)c3ccc(C)cc3)oc3ccccc23)cc1OCC,52% (inactive)
10,Cc1ccc(CNC(=O)c2cnn3c(C)c(Cc4c(F)cccc4Cl)c(C)nc23)cc1,70% (inactive)
11,CC(=O)N1CCc2cc(Br)cc(S(=O)(=O)CCC(=O)N3CCN(c4ccccc4Cl)CC3)c21,61% (inactive)
12,CCOc1ccc(NC(=O)C(=O)NCCc2sc(-c3ccc(C)cc3)nc2C)cc1,79% (inactive)
13,Cc1cccc(C(=O)OCc2cc(=O)n3ccsc3n2)c1,84% (inactive)
14,CC(C)Cc1nn2c(=O)cc(COC(=O)c3ccccc3NC(=O)c3ccccc3)nc2s1,117% (inactive)
15,CCCCn1c2ccc(F)cc2c2nnc(SCCN(CC)CC)nc21,178% (inactive)
16,CCNC(=O)C1CCCN(c2nnc(C)c3c(C)n(-c4ccc(C)cc4)nc23)C1 (configuration not stated),78% (inactive)
17,CC1CCc2c(sc3ncnc(NCCOCCO)c23)C1 (configuration not stated),98% (inactive)
18,Cc1ccccc1C(=O)n1nc(-c2cccnc2)nc1NCc1ccc(F)cc1,48% (inactive)
19,COc1ccc(C)cc1NC(=O)N1CCN(c2cc(-c3noc(C)n3)ccc2C)CC1,88% (inactive)
20,Cc1ccc(NCc2nnc(SCC(=O)N(Cc3ccccc3)C(C)(C)C)o2)c(C)c1,94% (inactive)
21,COc1ccc(-c2ccc(NS(=O)(=O)c3ccc(F)c(C(F)(F)F)c3)cc2)nn1,117% (inactive)
22,Cc1nc2sccn2c(=O)c1S(=O)(=O)Nc1ccc(N2CCN(C)CC2)cc1,106% (inactive)

row,Structure (SMILES),survival
1,COc1ccc(OC)c(CNS(=O)(=O)c2ccc(-c3cc(C(F)(F)F)on3)s2)c1,-4% (active)
2,COc1ccc(NC(=O)CSc2nc3ccccc3nc2N2CCCCC2)cc1,18% (active)
3,CCCCn1c(=N)n(CCCOc2ccc(F)cc2)c2ccccc21,48% (inactive)
4,Cc1ccc(C)c(NC(=O)c2nnn(CC(=O)Nc3cccc(C)c3C)c2N)c1,98% (inactive)
5,Cn1ccc2c(OCC(=O)Nc3ccc(OC(F)(F)F)cc3)cccc2c1=O,95% (inactive)
6,COc1cccc(NC(=O)CSc2nnc(NC(=O)NC3CCCCC3)s2)c1,75% (inactive)
7,CCN1CCN(C(C)C(=O)NCc2ccc(OC)cc2)CC1 (configuration not stated),85% (inactive)
8,CC(C)COc1cccc(C(=O)Nc2ccc(-c3nc4ncccc4o3)cc2)c1,65% (inactive)
9,Cc1ccc(S(=O)(=O)c2nnn3c2nc(NC2CCCCC2)c2sccc23)cc1C,35% (active)
10,O=c1c2sc3ccccc3c2n(Cc2ccc(F)cc2)c(=O)n1Cc1ccccc1,137% (inactive)
11,O=C1c2[nH]nc(-c3ccc(F)cc3)c2C(c2ccccc2F)N1c1ccccc1 (configuration not stated),10% (active)
12,COc1cc(NC(=O)Cn2c(=O)n(CC(=O)NCCc3ccc(OC)c(OC)c3)c(=O)c3sccc32)cc(OC)c1,49% (active)
13,Cc1ccc(-n2ncc3c(NCCCn4ccnc4)ncnc32)cc1C,84% (inactive)
14,Cc1cccc(CNC(=O)Cn2ccc3cc(S(=O)(=O)N4CCCC4)ccc32)c1,73% (inactive)
15,COc1ccc(-n2c(-c3ccccc3F)nc3c(cnn3-c3ccc(C)cc3)c2=O)cc1,80% (inactive)
16,Cc1cc(C)c(NC(=O)c2cc(S(=O)(=O)NCCC3=CCCCC3)ccc2F)c(C)c1,85% (inactive)
17,CC(C)(C)c1ccc(OCC(=O)N2CCC(c3nc4ccccc4s3)CC2)cc1,84% (inactive)
18,CC1=C(c2ccc(Cl)cc2)S(=O)(=O)N=C1N1CCC(C(=O)NCCc2ccco2)CC1,81% (inactive)
19,C=CCN1C(=O)C2(C(C#N)=C(N)Oc3n[nH]c(COC)c32)c2ccccc21 (configuration not stated),109% (inactive)
20,O=C(Nc1ccccc1Cl)c1cc2c(-c3ccccc3)nn(-c3ccccc3)c2s1,56% (inactive)
21,Cc1ccc(C)c(N2CCN(S(=O)(=O)c3c(C)nc4sccn4c3=O)CC2)c1,92% (inactive)
22,COc1ccc(C)cc1NC(=O)CN1C(=O)COc2ccc(S(=O)(=O)N3CCOCC3)cc21,98% (inactive)

row,Structure (SMILES),survival
1,CCS(=O)(=O)N1CCc2cc(C(=O)Nc3cc(Cl)ccc3C)ccc21,72% (inactive)
2,Cc1cccc(CS(=O)(=O)Cc2ccc(C(=O)NCc3ccccc3)o2)c1,124% (inactive)
3,Cc1cc(NS(=O)(=O)c2ccc(NC(=O)COc3c(C)cc(Br)cc3C)cc2)no1,110% (inactive)
4,CCSc1oc(-c2ccco2)nc1S(=O)(=O)c1ccc(Br)cc1,54% (inactive)
5,COc1ccccc1NC(=O)CSc1oc(-c2cccs2)nc1S(=O)(=O)c1ccc(Br)cc1,68% (inactive)
6,Fc1cccc(CSc2nc(NCCc3ccccc3)c3ccccc3n2)c1,20% (active)
7,O=C(Cn1cc(SCc2ccccc2F)c2ccccc21)N1CCCCC1,82% (inactive)
8,O=C(CSc1nc(-c2cccs2)cc(C(F)(F)F)n1)Nc1ccccc1Cl,121% (inactive)
9,CCc1ccccc1NC(=O)C(CC)Oc1ccccc1-c1nnc(-c2ccccc2)o1 (configuration not stated),32% (active)
10,COc1ccc(CCNS(=O)(=O)c2ccc(F)c(C(=O)Nc3ccc(Cl)cc3)c2)cc1OC,104% (inactive)
11,CCOC(=O)N1CC=C2C(C#N)=C(N)C(C#N)(C#N)C(c3ccc(CC)cc3)C2C1 (configuration not stated),88% (inactive)
12,COc1ccc(C(=O)Nc2nnc(S(=O)(=O)N(CC(C)C)c3ccccc3)s2)cc1,51% (inactive)
13,Cc1oc2ncnc(N3CCOCC3)c2c1C(=O)NCCc1ccccc1,89% (inactive)
14,O=C(NC1CCCC1)c1ccc(CSc2nc3ccncc3n2Cc2ccc(F)cc2)cc1,68% (inactive)
15,O=C(/C(=N/O)n1cncn1)c1ccc(Cl)cc1Cl,72% (inactive)
16,Cc1ccc(-c2nc3sc(CCNS(=O)(=O)c4cc(F)ccc4F)c(C)n3n2)cc1,-2% (active)
17,CC(C)(C)c1ccc(OCCn2cc(C(=O)c3ccco3)c3ccccc32)cc1,35% (active)
18,Nc1ccc(N2CCOCC2)c(N)c1,74% (inactive)
19,CCc1cccc(C)c1NC(=O)C1CCN(c2nn3c(=O)cc(C)nc3s2)CC1,119% (inactive)
20,COc1ccc(-c2cc(C(F)(F)F)n3nc(C(=O)Nc4ccccc4SC)cc3n2)cc1OC,148% (inactive)
21,CCCCSCc1ccc(C(=O)O)o1,77% (inactive)
